# Experimental data taken from PubChem BioAssay AID1851 (National Center for Advancing Translational Sciences (NCATS), 2009).
# The whole screen tested about 16,000 compounds, of which about 5,100 (32%) were called active. Another 25% or so got no clear call; they are omitted. Calls come from the whole dose curve; as a rule, active = well fitted curve in the direction sought with a large enough effect; inconclusive = small, poorly fitted or top-dose-only effect, or effect the other way; inactive = no such curve, though single readings can be large or run the other way. The list shows a part of the results.
# Molecular target: Cytochrome P450 3A4 (Homo sapiens) (UniProt P08684)
# Test: Cytochrome panel assay with activity outcomes
# Conditions: recombinant CYP, pro-luciferin dealkylation, luminescence, p450-cyp3a4; series mostly up to 57.1 µM; activity, negative = inhibition: at the top concentration
# % is set by controls: 0 for no effect and ±100 for the full control effect.
# Cytochrome P450 3A4 (Homo sapiens), sequence (P08684 whole entry, looked up): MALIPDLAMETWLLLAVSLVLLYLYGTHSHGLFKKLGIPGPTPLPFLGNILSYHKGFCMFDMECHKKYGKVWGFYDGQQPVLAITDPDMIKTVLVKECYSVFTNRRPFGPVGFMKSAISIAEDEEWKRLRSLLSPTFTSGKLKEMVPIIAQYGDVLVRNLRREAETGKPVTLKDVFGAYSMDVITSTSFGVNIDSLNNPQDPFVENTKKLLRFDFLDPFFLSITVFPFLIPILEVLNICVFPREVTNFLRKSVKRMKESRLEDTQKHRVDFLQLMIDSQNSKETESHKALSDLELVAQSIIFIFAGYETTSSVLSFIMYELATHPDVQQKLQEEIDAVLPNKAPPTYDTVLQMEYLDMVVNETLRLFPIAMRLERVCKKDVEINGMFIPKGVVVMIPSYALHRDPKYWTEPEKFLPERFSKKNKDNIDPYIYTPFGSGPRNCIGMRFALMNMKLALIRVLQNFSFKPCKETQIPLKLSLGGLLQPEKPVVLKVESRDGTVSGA
SMILES,"activity, negative = inhibition",AC50
N=c1nc(N)nc(N)n1-c1ccc(S(N)(=O)=O)cc1,-8.91% [at 11.4 µM] (inactive),
Cc1cc(C)cc(C(=O)N(NC(=O)Nc2ccc(Cl)cc2)C(C)(C)C)c1,,15.8 µM (active)
Cc1nc(SCC(=O)Nc2c(C)nn(C)c2C)c2cnn(-c3ccccc3)c2n1,-11.2% [at 2.29 µM] (inactive),
Cc1ccc(S(=O)(=O)NC(=O)NN2C[C@H]3CCC[C@@H]3C2)cc1,10.8% [at 25.6 µM] (inactive),
COC(=O)c1cc(=O)[nH]c(=O)[nH]1,0.116% [at 11.4 µM] (inactive),
CCOc1ccc(N=C2NC(=O)C(CC(=O)O)S2)cc1 (configuration not stated),-1.23% (inactive),
CC(C)=C[C@H]1[C@@H](COC(=O)c2ccccc2Cl)C1(C)C,-18.7% [at 11.4 µM] (inactive),
Cc1cc2c(=O)[nH]c(N)nc2nc1C,-3.61% [at 11.4 µM] (inactive),
Cc1noc(C)c1CS(=O)(=O)c1ccc(Br)cc1,,15.8 µM (active)
Cc1ccc(SCCCn2cnc3ccccc3c2=O)cc1,,11.2 µM (active)
O=c1c(-c2cc(F)cc(F)c2)nc2cncnc2n1-c1ccccc1,-35.4% (inactive),
CC(C)(C)c1ccc(OCC(=O)O)c(Cl)c1,-2.41% [at 11.4 µM] (inactive),
C/C(CCN1CCCc2nc(C)c(C)cc21)=N\OC[C@@H](O)[C@@H]1O[C@@H]2OC(C)(C)O[C@@H]2[C@H]1O,-10.8% [at 11.4 µM] (inactive),
CCOc1ccc(N2CC(C(=O)NCc3cccc(C)c3)CC2=O)cc1 (configuration not stated),,7.94 µM (active)
O=C(c1cccc(F)c1)N1CCC2(CCN(Cc3ccccc3)CC2)CC1,,inactive
O=c1[nH]c2[nH]c(=S)[nH]c(=S)c2[nH]1,-17.9% [at 11.4 µM] (inactive),
COc1ccc(NC(=O)N2CCCC3(CCN(C(=O)c4cccn4C)CC3)C2)cc1,,25.1 µM (active)

SMILES,"activity, negative = inhibition",AC50
O=C(O)[C@H]1CCCC[C@@H]1C(=O)Nc1nc2ccccc2[nH]1,-6.18% [at 11.4 µM] (inactive),
O=C(CCNc1cccc(Cl)c1)c1cccs1,,14.1 µM (active)
CC#CCCCC(=O)Nc1cc(OC)nc(OC)n1,,14.1 µM (active)
COc1ccccc1-n1c(SCC(=O)Nc2ccccc2F)nc2[nH]ncc2c1=O,,14.1 µM (active)
CCNc1nc(Oc2c(Cl)cccc2Cl)cc(C(F)(F)F)n1,-8.36% (inactive),
Cc1c(NC(=O)C(Sc2ccccc2)c2ccccc2)cccc1[N+](=O)[O-] (configuration not stated),-28.3% [at 2.29 µM] (inactive),
NCCCCCc1nnc(SCc2ccc(Cl)cc2Cl)o1,,12.6 µM (active)
CS(=O)(=O)N1CCC2(CCN(C(=O)Nc3cccc(F)c3)CC2)CC1,0.77% (inactive),
CC(C)c1ccc(C(=O)CC2(O)C(=O)N(CN3CCOCC3)c3ccccc32)cc1 (configuration not stated),,8.91 µM (active)
Nc1nc(SC/C=C\c2ccccc2)c2[nH]cnc2n1,,2.51 µM (active)
O=C(Cn1c(C(F)(F)F)nc2ccccc21)c1ccccc1,-8.98% (inactive),
CCCOc1ccc(C(=O)CCNc2ccc(C)c(Cl)c2)cc1,12.4% [at 2.29 µM] (inactive),
NC(CSS(=O)(=O)O)=N[C@@H]1C[C@H]2CC[C@@H]1C2,-19.6% [at 11.4 µM] (inactive),
C=CCn1c(Cc2c[nH]c3ccccc23)nnc1SCC(=O)NCc1ccccc1,-3.87% [at 2.29 µM] (inactive),
Nc1nc(SCCc2ccccc2)c2[nH]cnc2n1,,2.51 µM (active)
O=S(=O)(N/N=C\c1ccc2c(c1)OCO2)c1ccc(Cl)cc1,,3.98 µM (active)
